The other results are listed elsewhere or left out. Calls of active or inactive are those of the source. The rule behind the calls is not given here.
Experiment: Assay for Inhibitors of Influenza NS1 Protein Function: Influenza virus replication assay in MDCK cells infected with virus A/PR/8/34
Conditions: MDCK infected influenza A/PR/8/34, virus titer TCID50, at 5 µM; viability: measured here: MDCK cell viability, stronger effect = higher value; virus titer (log TCID50): stronger effect = lower value
Excerpt: NIH Chemical Genomics Center [NCGC]
NIH Molecular Libraries Probe Centers Network [MLPCN]
Assay Submitter (PI): Daniel Engel
Influenza is a world-wide public health problem and emerging forms of the virus have the potential to cause a pandemic of equal or greater magnitude to the outbreaks recorded in 1918, 1957 or 1968. Vaccine development is proceeding and there also exist two classes of anti-influenza compounds. However these therapeutic modalities are neither fully effective nor widely enough available to fulfill global needs. In addition their potential usefulness against newly emergent strains is not known. Efforts are needed to develop novel agents against influenza virus, including broad-spectrum agents. Identification of small molecules that inhibit NS1 function either directly or by interfering with specific cellular pathways may be a key to increasing our defense against the virus.
We have miniaturized and optimized a cell based assay in which NS1 from influenza A is expressed in the budding yeast S. cerevisiae. NS1 is a multi-functional protein that counters the host innate immune response and facilitates viral versus cellular gene expression. Expression of NS1 causes a pronounced slow growth phenotype in yeast due to its intrinsic molecular activities. Small molecules that suppress the slow growth phenotype can be identified by a straightforward growth recovery assay using optical density (OD) as the measurement. The same yeast strain not expressing NS1 was used as positive control in the yeast growth recovery assay. The present experiment attempted to confirm the activity of compounds observed in the primary screen.
This assay confirms the activity of compounds from the primary screen by measuring their affect on viral replication.
Protocol details are given in Basu et al. J. Vir. 83(4):1881-1891 2009. […] All media and sera were from Invitrogen. […] Confluent cell monolayers were infected at a multiplicity of infection (MOI) of 0.1 for 48 h in the presence or absence of 5uM compound. Compounds were added at the beginning of infection and were present throughout the infection. After 48 h virus titers were determined by standard TCID50 analysis.

SMILES | viability [%] | virus titer (log TCID50)
O=C1c2cccc(OCC(=O)N3N=C(c4cccs4)CC3c3ccc(F)cc3)c2CCN1Cc1ccccc1 (stereo not given) | 91 | 8.5 log10 TCID50 (inactive)
CCCc1cc(=O)[nH]c(SCC(=O)c2cc(C)n(CCC)c2C)n1 | 95.4 | 7.5 log10 TCID50 (active)
Cc1cc(C)c2cc(CN(Cc3nnnn3Cc3ccc(F)cc3)C3CCCC3)c(=O)[nH]c2c1 | 103 | 8.5 log10 TCID50 (inactive)
Cc1ccc(Cn2c(C)nc3c(c2=O)c2nc4ccccc4nc2n3Cc2ccco2)cc1 | 101 | 7.5 log10 TCID50 (active)
O=c1cc(O)nc(SCc2ccccc2Cl)[nH]1 | 104 | 7.66 log10 TCID50 (inactive)

Reference: PubChem BioAssay AID504647 (National Center for Advancing Translational Sciences (NCATS), 2011)
